Data from the emibetuzumab library of Makowski et al. (2022).
The list shows a part of the results. The hit rate among all sequences tested is not known here.

B1: VH:VL chains; a variant is named by its letters at X, in order (parent)
chain 1: QVQLVQSGAEVKKPGASVKVSCKASGYTFTDYXMHWVRQAPGQGLEWMGXVNPNXXXTTYNQKFEGRVTMTTDTSTSTAYMELRSLRSDDTAVYYCARXNXLDXWGQGTTVTVSS
chain 2: DIQMTQSPSSLSASVGDRVTITCSVSSSVSSIYLHWYQQKPGKAPKLLIYSTSNLASGVPSRFSGSGSGTDFTLTISSLQPEDFATYYCQVYSGYPLTFGGGTKVEIK

Variants of: B1
Experiment: yeast display scFab, FACS + sequencing
Conditions: with MET
Outline: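 Round-3 sorted and input populations from a heavy-chain CDR mutant scFab yeast library were deep sequenced in two replicates. Sorting used FACS on cells labelled for 3 h at room temperature with 1 nM HGFR-Fc and anti-Myc in PBSB with 1% milk, keeping the top 50% antigen-positive cells. Any sequence seen in both antigen-positive samples was called a binder, while one seen only in the input was called a non-binder.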

| Variant | antigen binding call |
| --- | --- |
| SKKGDFWV | no binding |
| VETEGDWD | no binding |
| VRAETDVY | no binding |
| YRRGSSLV | binds |
| DAEGDAGD | no binding |
| VGGRGDGS | no binding |
| VKGRGAGS | binds |
| VKGRASAS | no binding |
| VKGRGSGS | binds |
| VKGGSFGS | no binding |
| VTEGGDVA | no binding |
| YTTGGDWA | no binding |
| DATGGSVD | no binding |
| DTGGDDGF | no binding |
| YARADDAS | no binding |
| VETGGAVA | no binding |
| VETGGAAA | no binding |
| VEGEDAAA | no binding |
| VRRGGSAA | binds |
| VRRGGAAA | binds |
| VRTGGAAA | binds |
| VEGGGDWA | no binding |
| VEGAASWF | no binding |
| YRKGSASD | binds |

| Variant | antigen binding call |
| --- | --- |
| YRKGAASD | binds |
| SRKGAASD | no binding |
| VEAGDALV | no binding |
| YRAKSALV | binds |
| YRARGALV | binds |
| YTAGSALV | no binding |
| VRARGALV | binds |
| VRAGDALV | no binding |
| VGGTGDVF | no binding |
| DGGADVGA | no binding |
| DKGTDVGA | no binding |
| FRRGGSGS | binds |
| FARGASGV | no binding |
| FRRGSSGD | binds |
| FRRGSSGS | binds |
| FRRGGSGV | binds |
| DAGAAAGD | no binding |
| DKREADVA | no binding |
| FKKGSFGA | no binding |
| VKRGSSAA | binds |
| FKGEGDAA | no binding |
| FKKGSAVA | binds |
| FKKGSSAA | binds |
| FRAGGSAA | binds |

| Variant | antigen binding call |
| --- | --- |
| FEEEGSAA | no binding |
| FKGEDAVA | no binding |
| ATTKSDAA | no binding |
| SREAADWV | no binding |
| DAGGGDVA | no binding |
| DARENAGY | no binding |
| DEGTGALA | no binding |
| FRRGDSAA | binds |
| FGRGSSWA | no binding |
| FKRGSSAA | binds |
| FKRKNSAA | no binding |
| FRRGGSAA | binds |
| FRRGSSAA | binds |
| DGERTAGV | no binding |
| VREEGDGA | no binding |
| VTTGGDGV | no binding |
| DRAGDDWY | no binding |
| YTAGSDWY | no binding |
| YRARGAWY | binds |
| YRAGGAWY | binds |
| YRAGGYWY | binds |
| YRAGGDWY | binds |
| DGGTSYSV | no binding |
| SKEAGYSV | no binding |

| Variant | antigen binding call |
| --- | --- |
| VTGEDDAV | no binding |
| ATGANSLD | no binding |
| YRKGGAWY | binds |
| YEKGGDVY | no binding |
| YRAKGAWY | binds |
| DGGTNDVD | no binding |
| DTKAASWV | no binding |
| VKKGSSLF | binds |
| VKKESSGF | no binding |
| YKERGDVF | no binding |
| YKKGSSLF | binds |
| VKGRADSF | no binding |
| YRTADDWV | no binding |
| YRKEAAWV | binds |
| YRKGGAWV | binds |
| SAEGGSSA | no binding |
| FGAKTASF | no binding |
| YRAETDVA | no binding |
| YRAGDDVA | binds |
| VRAGDDVA | no binding |
| YRGGSDVA | binds |
| VRGGSDVA | no binding |
| DRGRSDVA | no binding |
| YRAAGDVA | binds |

| Variant | antigen binding call |
| --- | --- |
| YAAGGDVA | no binding |
| YTAGSDVA | no binding |
| DAGGGAAV | no binding |
| AGGGNDWV | no binding |
| VAAKNDGA | no binding |
| VAKENAVA | no binding |
| YGKGTSGF | no binding |
| YRKGSSLF | binds |
| YRKGSSGF | binds |
| YTKAASWV | no binding |
| YRGGASWV | binds |
| YTRGASWV | no binding |
| YETTDSWV | no binding |
| YRGASSWV | binds |
| YAEATDLY | no binding |
| VTEGDSGV | no binding |
| VTTGSASF | no binding |
| DTEEGDWV | no binding |
| YRGEGASD | binds |
| YRRGSAVD | binds |
| DRRGDASD | no binding |
| YRRGSASD | binds |
| YTGTSASD | no binding |
| YRRGDASD | binds |

| Variant | antigen binding call |
| --- | --- |
| YTAAADLV | no binding |
| YETEGDVF | no binding |
| YRRGGASD | binds |
| DAGGGAVY | no binding |
| YRGKGSLA | binds |
| YRGRSALA | binds |
| YRKGAALA | binds |
| YRKKGDLA | no binding |
| YRGKGALA | binds |
| YTGRAALA | no binding |
| VTGTGDGV | no binding |
| AETKGAVA | no binding |
| DGGENAGD | no binding |
| VAGGDAVV | no binding |
| YRGKSALA | binds |
| FAGGSFAS | binds |
| FAAGGAWA | no binding |
| FRGGGSVS | binds |
| FAGGGFAV | no binding |
| FRGGGAVS | binds |
| FAAGGAAS | binds |
| FAGTSVGS | no binding |
| FAAGSSGS | no binding |
| FREGGAVS | no binding |

| Variant | antigen binding call |
| --- | --- |
| DTERDDAV | no binding |
| DGGTGDVF | no binding |
| FAGGGAGA | no binding |
| FAGGGASD | no binding |
| FAGGGAGS | binds |
| YTEEGDWV | no binding |
| SAAGGDVA chain 1 L45S | no binding |
| YRKGSALD | binds |
| YEKGGAGD | binds |
| YRKGSAGD | binds |
| YEKGGDVD | no binding |
| YRRANFLD | no binding |
| YRKGTAGD | binds |
| YEGGGDGD | no binding |
| YAGEGDGA | no binding |
| VTTADDWV | no binding |
| YKERDVGV | no binding |
| YKGRGVGV | binds |
| YKGKGVGV | binds |
| YRGKGVGV | no binding |
| DKGRSVGV | no binding |
| YKGRGVVV | binds |
| SKEGGVGV | no binding |
| AARADDGS | no binding |

| Variant | antigen binding call |
| --- | --- |
| SAAGGDGV chain 1 L45S | no binding |
| FTETGAGD | no binding |
| FRRGGAVD | binds |
| FRERGAGD | binds |
| FRRGGAGD | binds |
| FTEEGAGD | no binding |
| FRERGAGY | no binding |
| FRRGGSVD | binds |
| FGRGGVGD | no binding |
| VATGDFGV | no binding |
| YKKTGDLY | no binding |
| SKGENALY | no binding |
| YETETALY | no binding |
| YKTGGALY | binds |
| YKAGGALY | binds |
| VKTGGDVY | no binding |
| AARADDAV | no binding |
| YRTGDSGD | binds |
| YRTGGAGD | binds |
| SETGGAGD | no binding |
| DREEGSGD | no binding |
| YRTGGAWD | binds |
| FATGGSGD | no binding |
| DATGGAGD | no binding |

| Variant | antigen binding call |
| --- | --- |
| YRTGGSGD | binds |
| FTRTNFLS | no binding |
| VKEKGDVA | no binding |
| YAARGSAA | no binding |
| YKARGSAA | binds |
| YRGRSSAA | binds |
| YTRAGSAA | no binding |
| YRAKGSAA | binds |
| YKRRGSAA | binds |
| DAKTDDGV | no binding |
| DKEGGDGY | no binding |
| YRARSSAA | binds |
| YTKRGSAA | no binding |
| YGGGGVAA | no binding |
| YTGRGSAA | binds |
| YGATSSLA | no binding |
| YGAAGSAA | binds |
| YREKGSAA | binds |
| AREKGSAA | no binding |
